Measured values reported in PubChem BioAssay.
Values without a mark were called inactive. For some assays here: Potency and affinity values are given separately. Calls of active or inactive are those of the source.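 The calls were made as follows, unless noted: active = thallium flux through the channel raised or lowered by more than 3 SD from vehicle-only wells, actives on both sides; inactive = the rest.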

How the values were obtained:
F380Y = experiment: modulators of BK channel variants, profiling panel, selectivity assay, cell-based, U2OS BacMam, thallium flux, beta subunits (AID 1259406); settings: at 30 µM;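 also: initial slope of Thallos dye fluorescence rise after thallium is added; log ratio against the mean of 0.3% DMSO vehicle wells on the same plate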
F380Y/beta1 = experiment: as above; settings: at 30 µM
F380Y/beta2Delta = experiment: as above; settings: at 30 µM
F380Y/beta4 = experiment: as above; settings: at 30 µM
[1] = biological target: Calcium-activated potassium channel subunit alpha-1 (Homo sapiens) + Leucine-rich repeat-containing protein 26 (Homo sapiens) (UniProt Q12791+Q2I0M4); experiment: as above; settings: F380Y/Slo1WT/gamma1, at 30 µM
R275C = experiment: as above; settings: at 30 µM
R275C/beta1 = experiment: as above; settings: at 30 µM
R275C/beta2Delta = experiment: as above; settings: at 30 µM
R275C/beta4 = experiment: as above; settings: at 30 µM
R275C/Slo1WT/beta2 = experiment: as above; settings: at 30 µM
[2] = antimalarial activity against Dd2 strain (AID 2302;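 active = growth inhibition above 50% at the single 2 µM test dose, taken to imply half-maximal potency below 2 µM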;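 also: 0% = DMSO untreated growth and 100% = chloroquine plus artemisinin killed control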); settings: P. falciparum Dd2 in RBCs, LDH growth readout, 72 h; at 2 µM; hits give high values
[3] = HepG2 cytotoxicity, primary screen, cytotoxicity control for P. falciparum antimalarial project, cell-based, ATP luminescence (AID 2303;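 active = inhibition above 50%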;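 also: 0% = DMSO wells and 100% = digitonin-killed cells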); settings: HepG2 viability, 24-48 h, at 10 µM, hits give high values
[4] = biological target: L-lactate dehydrogenase (Plasmodium falciparum (isolate CDC / Honduras)) (UniProt Q27743); experiment: PfLDH activity inhibition – cell lysate, 3D7 strain, counter-screen for P. falciparum growth inhibition project (AID 2304; call rule not given here;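 also: 0% = vehicle and 100% = reference inhibitor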); settings: P. falciparum 3D7 crude extract, LDH APAD/NBT absorbance; at 2 µM; hits give high values
[5] = inhibition of 3D7 malaria parasite growth – strain 3D7 (AID 2306; call rule not given here;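 also: 0% = DMSO wells and 100% = chloroquine plus artemisinin control wells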); settings: P. falciparum 3D7 erythrocytic growth, LDH absorbance, 72 h; at 2 µM; hits give high values
[6] = biological target: Protein kinase 7 (PK7), Plasmodium falciparum 3D7 (PF3D7_0213400) (UniProt Q7YTF7); experiment: inhibition of Plasmodium PK7 catalytic activity – biochemical, TCAMS antimalarial set, Kinase-Glo luminescence (AID 1159587; call rule not given here); settings: recombinant PfPK7, Kinase-Glo ATP depletion luminescence
[7] = biological target: Calcium-dependent protein kinase 4 (Plasmodium falciparum (isolate 3D7)) (UniProt Q8IBS5); experiment: PfCDPK4 kinase inhibitors, biochemical, TCAMS library (AID 1159588; cut-off not given, nearly all actives have IC50 up to about 0.91 µM); settings: recombinant PfCDPK4, Kinase-Glo ATP depletion luminescence
Sequence of Calcium-dependent protein kinase 4 (Plasmodium falciparum (isolate 3D7)) (Q8IBS5 whole entry, looked up): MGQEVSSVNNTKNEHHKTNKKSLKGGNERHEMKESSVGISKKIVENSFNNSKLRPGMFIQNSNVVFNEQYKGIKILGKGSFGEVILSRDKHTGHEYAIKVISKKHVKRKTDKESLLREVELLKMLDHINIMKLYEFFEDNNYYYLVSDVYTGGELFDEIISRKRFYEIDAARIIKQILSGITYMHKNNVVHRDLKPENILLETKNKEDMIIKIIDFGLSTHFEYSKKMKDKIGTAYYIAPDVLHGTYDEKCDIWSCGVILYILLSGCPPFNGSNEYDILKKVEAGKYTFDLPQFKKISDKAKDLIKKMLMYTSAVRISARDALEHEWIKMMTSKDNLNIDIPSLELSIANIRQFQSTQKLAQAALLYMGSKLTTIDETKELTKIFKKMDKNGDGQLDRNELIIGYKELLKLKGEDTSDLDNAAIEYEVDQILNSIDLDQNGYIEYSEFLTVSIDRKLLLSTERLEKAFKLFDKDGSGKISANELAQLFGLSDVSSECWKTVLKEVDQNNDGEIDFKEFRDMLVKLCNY

Sequence of L-lactate dehydrogenase (Plasmodium falciparum (isolate CDC / Honduras)) (Q27743 whole entry, looked up): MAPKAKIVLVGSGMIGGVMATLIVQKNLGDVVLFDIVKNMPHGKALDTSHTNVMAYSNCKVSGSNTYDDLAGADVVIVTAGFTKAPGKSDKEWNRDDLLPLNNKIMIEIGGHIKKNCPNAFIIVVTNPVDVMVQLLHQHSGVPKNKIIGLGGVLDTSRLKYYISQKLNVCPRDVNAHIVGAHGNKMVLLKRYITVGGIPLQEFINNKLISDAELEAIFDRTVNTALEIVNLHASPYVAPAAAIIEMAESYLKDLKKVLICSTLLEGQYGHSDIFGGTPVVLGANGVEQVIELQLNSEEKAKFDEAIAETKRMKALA
Sequence of Protein kinase 7 (PK7), Plasmodium falciparum 3D7 (PF3D7_0213400) (Q7YTF7 1-343): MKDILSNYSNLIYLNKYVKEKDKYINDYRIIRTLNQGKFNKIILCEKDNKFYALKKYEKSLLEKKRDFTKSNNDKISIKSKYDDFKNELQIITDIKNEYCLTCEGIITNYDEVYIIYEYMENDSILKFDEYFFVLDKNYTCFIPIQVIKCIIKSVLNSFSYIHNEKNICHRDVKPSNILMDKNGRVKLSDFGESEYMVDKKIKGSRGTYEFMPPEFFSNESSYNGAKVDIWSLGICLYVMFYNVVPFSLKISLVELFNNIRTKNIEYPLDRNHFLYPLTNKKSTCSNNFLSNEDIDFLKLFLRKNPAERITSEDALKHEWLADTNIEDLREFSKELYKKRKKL
Sequence of Calcium-activated potassium channel subunit alpha-1 (Homo sapiens) + Leucine-rich repeat-containing protein 26 (Homo sapiens) (Q2I0M4 whole entry, looked up, one chain of several): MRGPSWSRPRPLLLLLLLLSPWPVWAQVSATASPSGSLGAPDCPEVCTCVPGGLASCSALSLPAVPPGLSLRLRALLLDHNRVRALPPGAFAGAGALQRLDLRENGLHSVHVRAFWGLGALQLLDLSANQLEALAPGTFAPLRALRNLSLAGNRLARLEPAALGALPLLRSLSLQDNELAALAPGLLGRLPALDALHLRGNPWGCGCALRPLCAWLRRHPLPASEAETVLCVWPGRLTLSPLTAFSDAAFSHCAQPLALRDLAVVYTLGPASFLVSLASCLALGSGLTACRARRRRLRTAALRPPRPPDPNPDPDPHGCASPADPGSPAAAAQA

Row | Compound | log fold change Tl+ flux (F380Y) | log fold change Tl+ flux (F380Y/beta1) | log fold change Tl+ flux (F380Y/beta2Delta) | log fold change Tl+ flux (F380Y/beta4) | log fold change Tl+ flux [1] | log fold change Tl+ flux (R275C) | log fold change Tl+ flux (R275C/beta1) | log fold change Tl+ flux (R275C/beta2Delta) | log fold change Tl+ flux (R275C/beta4) | log fold change Tl+ flux (R275C/Slo1WT/beta2) | growth inhibition [2] | inhibition [3] | inhibition [4] [%] | growth inhibition [5] | outcome [6] | outcome [7]
1 | O=C(O)CSCC(=O)Nc1ccc(-c2nc3ccccc3s2)cc1 | -0.0115 | 0.19 (active) | -0.0257 | -0.0352 | 0.126 (active) | 0.0193 | 0.0504 | 0.0724 | 0.0271 | -0.022 | – | – | – | – | – | –
2 | CS(=O)(=O)Cc1ccc(Nc2nccc(-c3c(-c4cccc(NC(=O)c5c(F)cccc5F)c4)nn4ccccc34)n2)cc1 | – | – | – | – | – | – | – | – | – | – | 75% (active) | 78% (active) | 0 | 99% (active) | inactive | –
3 | O=S(=O)(Cc1nc(C=Cc2cc(C(F)(F)F)cc(C(F)(F)F)c2)no1)c1ccc(Cl)cc1 | -0.0307 | 0.0685 | 0.000486 | -0.0134 | 0.00425 | 0.0144 | 0.0543 | 0.0281 | -0.0177 | 0.00318 | – | – | – | – | – | –
4 | O=C(c1ccccc1)c1ccc2c(c1)Cc1ccccc1-2 | 0.00926 | -0.00651 | 0.0385 | -0.103 (active) | -0.0649 | -0.0862 (active) | -0.0486 | -0.00396 | 0.00762 | -0.0152 | – | – | – | – | – | –
5 | Cc1cc(Nc2ncc(C#N)c(Nc3ccccc3C(N)=O)n2)ccc1N1CCN(C)CC1 | – | – | – | – | – | – | – | – | – | – | 94% (active) | 99% (active) | 0 | 94% (active) | inactive | –
6 | FC(F)(F)c1cc(C=Cc2noc(-c3ccc(CN4CCCC4)cc3)n2)cc(C(F)(F)F)c1 | -0.0963 | 0.0303 | -0.0239 | -0.0108 | 0.0236 | -0.0044 | 0.00631 | -0.0502 | -0.00136 | -0.00667 | – | – | – | – | – | –
7 | CC(=O)Nc1cccc(Nc2nccc(-c3c(-c4cccc(NC(=O)c5c(F)cccc5F)c4)nn4ncccc34)n2)c1 | – | – | – | – | – | – | – | – | – | – | 51% (active) | 83% (active) | 5 | 96% (active) | inactive | –
8 | COc1ccc(Nc2ncc3c(-c4cccc(NC(=O)Cc5ccc(O)cc5)c4)c[nH]c3n2)cc1OC | – | – | – | – | – | – | – | – | – | – | 99% (active) | 48% | -2 | 102% (active) | inactive | inactive
9 | COC(=O)c1c(S(=O)(=O)N2CCOCC2)c(C)n(C)c1C | 0.000226 | 0.0187 | -0.00469 | 0.00738 | 0.0534 | -0.00135 | 0.0384 | 0.108 (active) | 0.0019 | -0.000777 | – | – | – | – | – | –
10 | N#Cc1cc(-c2ccccc2)oc1NC(=O)c1cccs1 | -0.0586 | 0.0261 | 0.0131 | 0.0109 | 0.0363 | 0.00241 | -0.0262 | 0.0138 | -0.00555 | 0.0278 | – | – | – | – | – | –
11 | Nc1ccc(Cl)cc1-c1nc2ccccc2[nH]1 | -0.0882 | -0.0427 | -0.0974 | -0.0939 (active) | -0.0918 | -0.0721 | -0.112 (active) | -0.0678 | -0.0366 | 0.00169 | – | – | – | – | – | –
12 | CN1CCN(c2ccc(Nc3ncc(C#N)c(Nc4ccccc4C(N)=O)n3)cc2)CC1 | – | – | – | – | – | – | – | – | – | – | 93% (active) | 43% | -1 | 92% (active) | inactive | –
13 | N=C(N)Cc1c(Cl)cccc1Cl | 0.017 | 0.00557 | -0.000365 | -0.0202 | -0.0432 | 0.0228 | 0.0441 | 0.028 | 0.0274 | 0.00537 | – | – | – | – | – | –
14 | Cc1ccc(S(=O)(=O)Oc2c(Cc3ccccc3)c(=O)n(C)c3ccccc23)cc1 | -0.047 | -0.00429 | -0.0297 | 0.0237 | -0.018 | -0.0579 | -0.0357 | -0.0097 | -0.0625 | 0.0422 | – | – | – | – | – | –
